# About 14,000 (4.5%) of roughly 310,000 compounds showed an effect of 50% or more. Effects have a minus sign here. The list comes from a sample in which strong results are over-represented; it also holds similar structures and randomly drawn compounds.
# Target: human ether-à-go-go-related gene (hERG) potassium channel (human, UniProt Q12809)
# Test: primary screen, population patch clamp on CHO cells stably expressing hERG; higher = less effect of the substance
# 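Also: peak tail current of the secondary pulse compared with the same well before compound.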
# Chain of human ether-à-go-go-related gene (hERG) potassium channel (Q12809 whole entry, looked up): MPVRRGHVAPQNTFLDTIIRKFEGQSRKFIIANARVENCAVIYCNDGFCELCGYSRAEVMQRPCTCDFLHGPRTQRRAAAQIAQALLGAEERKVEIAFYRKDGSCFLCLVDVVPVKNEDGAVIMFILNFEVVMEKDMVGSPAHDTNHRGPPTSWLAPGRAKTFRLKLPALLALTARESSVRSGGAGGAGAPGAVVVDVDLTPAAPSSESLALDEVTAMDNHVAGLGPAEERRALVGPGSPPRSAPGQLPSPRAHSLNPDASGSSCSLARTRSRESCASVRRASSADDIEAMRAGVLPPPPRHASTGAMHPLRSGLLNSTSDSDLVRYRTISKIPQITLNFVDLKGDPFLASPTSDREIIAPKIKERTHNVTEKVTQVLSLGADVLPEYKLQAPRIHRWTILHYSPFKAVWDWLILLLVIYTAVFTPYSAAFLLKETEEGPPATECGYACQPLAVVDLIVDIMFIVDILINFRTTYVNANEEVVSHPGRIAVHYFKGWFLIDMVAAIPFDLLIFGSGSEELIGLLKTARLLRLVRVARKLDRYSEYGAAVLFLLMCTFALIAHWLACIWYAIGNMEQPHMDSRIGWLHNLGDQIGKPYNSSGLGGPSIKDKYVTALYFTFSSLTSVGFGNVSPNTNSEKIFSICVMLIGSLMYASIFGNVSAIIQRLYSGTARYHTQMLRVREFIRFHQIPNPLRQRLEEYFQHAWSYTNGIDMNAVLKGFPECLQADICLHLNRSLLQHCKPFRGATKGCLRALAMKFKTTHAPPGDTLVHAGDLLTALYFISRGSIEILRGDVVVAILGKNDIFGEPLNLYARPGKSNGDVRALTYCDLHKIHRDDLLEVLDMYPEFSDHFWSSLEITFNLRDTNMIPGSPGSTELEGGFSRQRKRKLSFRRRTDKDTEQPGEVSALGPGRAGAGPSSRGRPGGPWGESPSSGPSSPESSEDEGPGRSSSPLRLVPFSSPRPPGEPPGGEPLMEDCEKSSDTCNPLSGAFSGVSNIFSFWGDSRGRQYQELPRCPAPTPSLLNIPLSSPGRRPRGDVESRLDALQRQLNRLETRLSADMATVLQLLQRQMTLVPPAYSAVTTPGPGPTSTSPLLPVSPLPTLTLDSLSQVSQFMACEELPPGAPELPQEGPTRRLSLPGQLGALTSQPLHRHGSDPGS
row,SMILES,"hERG current change (%, negative = inhibition) at 10uM [%]"
1,CCOc1ccccc1N1CCN(C(=O)c2cc3c(C)cc(C)cc3[nH]2)CC1,-4.74
2,COc1ccc(CCNC(=O)CSc2nnc(-c3ccccc3)c3ccccc23)cc1OC,-20
3,O=S(=O)(Nc1nc2cc3c(cc2nc1Cl)OCCO3)c1ccccc1,-15.5
4,COc1ccc2occ(C(=O)c3ccc(N=C(C)N(C)C)cc3)c2c1,-58.8
5,Cc1cc(N2CCN(C(=O)c3ccco3)CC2)n2ncc(-c3ccccc3)c2n1,-50.5
6,CN(Cc1c(C(=O)N2CCc3ccccc3C2)nc2ccc(Cl)cn12)C(C1CC1)C1CC1,-45.9
7,Cc1cc(C)cc(NC(=O)CCC(=O)Nc2cc(C)on2)c1,8.01
8,Cc1oc(-c2cccc(C(F)(F)F)c2)nc1CN1CCOCC1,-3.32
9,O=c1[nH]c(=O)n(-c2cccc(F)c2)c(O)c1/C=C1\C=Nc2ccccc21,14
10,COc1ccc(/C=C(/NC(=O)c2ccccc2)C(=O)NCc2ccncc2)cc1,-44.5
11,O=C(C[n+]1cc(-c2ccc(F)cc2)n2c1CCC2)Nc1nc(-c2ccccc2)cs1.[Cl-],-11.1
12,O=C(CN1C(=O)C2CC=CCC2C1=O)N1CCN(c2ccc([N+](=O)[O-])cc2)CC1 (stereo not shown),-71.6
13,CCN1CCN(c2ccc(S(=O)(=O)N3CCCCC3)cc2NC(=O)c2ccc([N+](=O)[O-])o2)CC1,-75.9
14,CCN1CCCC1CNC(=O)c1ccc2c(c1)N(Cc1cccc(Cl)c1)C(=O)c1ccccc1S2(=O)=O (stereo not shown),-39.7
15,CCN1C(=O)c2ccccc2S(=O)(=O)c2ccc(C(=O)NCC(OC)OC)cc21,6.16
16,COc1ccc(-c2nn(-c3ccccc3)cc2/C=C2/SC(=S)N(Cc3ccco3)C2=O)c(C)c1,8.73
17,O=C(CN1CCCCC1)N1CCCc2ccccc21.O=C(O)C(=O)O,2.82
18,Cc1ccc(CCNC(=O)CN(C)S(=O)(=O)c2ccc3c(c2)c(=O)n(C)c(=O)n3C)cc1,-11.7
19,Cl.Nc1nc(N2CCN(C(=O)c3ccco3)CC2)nc2ccccc12,-49.4
20,Cc1ccc(C(=O)N2CCN(c3ccc(NC(=O)c4cccnc4Cl)cc3)CC2)cc1,-27.8
21,Cc1noc(/C=C/Nc2ccc(F)cc2F)c1[N+](=O)[O-],12.1
22,Cc1ccc(NC(=O)/C(=C\c2ccc([N+](=O)[O-])cc2)NC(=O)c2ccccc2)cc1,-38.6

row,SMILES,"hERG current change (%, negative = inhibition) at 10uM [%]"
1,CN1C(=O)/C(=C\c2ccncc2)SC1=Nc1ccccc1,-11.2
2,O=C(NCc1cccnc1)c1ccccc1-c1ccccc1,-0.462
3,CCS(=O)(=O)Nc1ccc(C2=NN(S(=O)(=O)CC)C(c3cccs3)C2)cc1 (stereo not shown),-9.32
4,O=C(O)c1cccc2c1C(=O)N(CC1CCCO1)C2 (stereo not shown),24.2
5,CCCN1CCC(N2CCN(c3cccc(C(F)(F)F)c3)CC2)CC1,-75.3
6,O=C(N/N=C\c1ccc([N+](=O)[O-])o1)C1COc2ccccc2O1 (stereo not shown),-67.4
7,O=C1c2ccccc2NC(c2cccc(F)c2)N1Cc1ccco1 (stereo not shown),-48.6
8,Cc1c(CCO)c(=O)n(C)n1C(=O)c1ccc(F)cc1,2.6
9,CSc1nnc(NC(=O)c2cccc(S(=O)(=O)N3CCOCC3)c2)s1,-5
10,O=C(CN1CCN(Cc2ccccc2)CC1)Nc1ccc(Br)cc1,-71.9
11,Cc1cc(C(=O)NC2CC(C)(C)Cc3c2cnn3-c2ccc(F)cc2)nn1C (stereo not shown),-14.8
12,Cc1ccc(NC2=NC(c3ccc(F)cc3)n3c(nc(C)cc3=O)N2)c(C)c1 (stereo not shown),21.8
13,COc1ccc2ccccc2c1CNCCN1CCOCC1.Cl,14.4
14,Cc1oc(-c2ccc(Cl)cc2)nc1CN1CCCN(C(=O)c2ccco2)CC1,-72.4
15,COc1ccc(S(=O)(=O)N(C)c2ccc(C(=O)Nc3ccccc3C(=O)N3CCOCC3)cc2)cc1,-6.94
16,COc1ccc(NC(=O)CSc2ccc3nnc(-c4ccccn4)n3n2)cc1,-20.9
17,CC(C)N1CCC(N2CCN(Cc3cc4c(cc3Cl)OCO4)CC2CCO)CC1 (stereo not shown),-18.5
18,O=C(Nc1cccc(C(F)(F)F)c1)C(SCCO)c1ccccc1 (stereo not shown),-4.8
19,CCn1c(SCC(=O)Nc2ccc(OC)cc2OC)nc2nc3c(cc2c1=O)COC(C)(C)C3,-2.49
20,COc1cc2c(cc1OC)C(c1ccccc1)CC2=O (stereo not shown),7.03
21,Nc1ccc(-n2nncc2-c2ccc(Cl)cc2)cc1,-35.9
22,CCOc1ccc2ncc(S(=O)(=O)c3ccccc3)c(N3CCC4(CC3)OCCO4)c2c1,-42.4

row,SMILES,"hERG current change (%, negative = inhibition) at 10uM [%]"
1,COc1ccc(-c2nc3ccccc3n2Cc2ccc(C)cc2)cc1,-6.29
2,O=C(COc1ccc(Cl)cc1)NCC(=O)N/N=C/c1cccs1,12
3,COc1ccccc1-n1c(=O)c2c3c(sc2n2c(=S)[nH]nc12)CCC3,21.1
4,CC(C)(C)c1nc(SCC(=O)NCc2cccs2)c2ccccc2n1,-0.222
5,COc1ccc(C2c3ccc4ccccc4c3Oc3ncn(CCCN(C)C)c(=N)c32)cc1 (stereo not shown),-76.4
6,Cc1cccc(C)c1NC(=O)CSc1nnc(CCCCCNC(=O)OC(C)(C)C)o1,-17.8
7,O=C(NC1CCN(Cc2ccccc2)CC1)c1ccc2c(c1)OCCCO2,-37.1
8,C[C@H]1CCC[C@H](O)CCCCCc2cc(O)cc(O)c2C(=O)O1,-51
9,CCN(Cc1ccccc1)C(=O)COC(=O)c1c(C)nsc1NC,-6.97
10,CC1CC(C)CN(CCCNC(=O)c2csc3c2CCCCC3)C1 (stereo not shown),-61.2
11,CCN(CC)CCn1c(SCC(=O)Nc2ccc3c(c2)CCC3)nc2ccccc2c1=O,-83
12,COc1ccc(S(=O)(=O)NCc2ccccn2)cc1NC(=O)c1ccccc1,8.45
13,COC(=O)CCc1sc(NC2CCCCC2)nc1-c1ccc(OC)cc1,8.55
14,Cc1cc(C)nc(SCc2nnc(SCC(=O)Nc3nccs3)n2Cc2ccco2)n1,-25
15,CCOc1ccc(OCC)c(NC(=O)CN2CCN(CC)CC2)c1.Cl,-43.3
16,C/C(=C\C(=O)c1sccc1Cl)N(C)C,0.12
17,Cc1csc(C(C#N)C(=O)c2cc3ccccc3o2)n1 (stereo not shown),-7.89
18,O=C(NCC1CCOCC1)c1ccc2nc(Cc3cccc(Cl)c3)oc2c1,-12.8
19,O=C(NCCN1CCN(c2ccccc2F)CC1)c1cccn2c(=O)c3ccccc3nc12,-71.5
20,O=C(c1cc(-c2ccc(Cl)cc2Cl)on1)N1CCCC1,-0.203
21,Cc1cc(C=C2C(=O)c3ccccc3C2=O)c(C)n1-c1ccccc1,7.13
22,O=C1NC(=O)C(CCc2ccncc2)(C2CCCCC2)C(=O)N1,5.77

row,SMILES,"hERG current change (%, negative = inhibition) at 10uM [%]"
1,Cc1c(Cl)cccc1NC(=S)N(Cc1ccco1)C(C)c1ccccn1 (stereo not shown),-11
2,CCOc1cc(/C=N/NC(=O)CN2CCOCC2)ccc1OCc1ccccc1,-9.58
3,O=c1c2ccccc2nc2n1C(CBr)CS2 (stereo not shown),15.6
4,COc1ccc(/C=N/N2C(=O)CN(C(=O)c3ccccc3)C2c2ccc(OC)cc2)cc1 (stereo not shown),-4.19
5,CCc1cc(=O)oc2c(C)c(OCC(=O)NCCN3CCOCC3)ccc12,-0.348
6,O=S(=O)(Nc1ccc(-c2ccc3nncn3n2)cc1)c1ccc(Cl)s1,-19.2
7,O=C1CCN(CCc2ccccc2)CCN1[C@H](CO)c1ccccc1,-25.7
8,COc1ccc(C(=O)N(C)Cc2ccccn2)cc1OC1CCN(C(C)C)CC1,9.45
9,Oc1ccc(-c2[nH]ncc2-c2cccc3cccnc23)c(O)c1,32.1
10,C=CCN1C(=O)NC(=O)/C(=C/c2cc3c4c(c2)CCCN4CCC3)C1=O,-10.2
11,Cn1c(SCCCC(=O)c2ccc(F)cc2)nnc1-c1ccncc1,-59.6
12,CC1CCN(C(=S)SCc2nc(N)nc(Nc3ccccc3)n2)CC1,-2.72
13,COc1ccc(-c2csc(N3CCN(S(=O)(=O)c4ccc5c(c4)NC(=O)CO5)CC3)n2)cc1,17.2
14,O=C(NCc1ccccc1Cl)c1ccc2ccccc2n1,-1.85
15,Cc1ccc(S(=O)(=O)N(C)C)cc1NC(=O)COC(=O)C1CCN(S(=O)(=O)c2cccs2)CC1,-81.9
16,COc1cc(OC)c2c(-c3ccccc3)cc(=O)oc2c1C(CC(=O)N1CCOCC1)c1ccc2c(c1)OCO2 (stereo not shown),1.51
17,NC(=O)C(c1ccc(Sc2ccccc2)nn1)c1ccc(Cl)cc1Cl (stereo not shown),-43.9
18,CC(=O)c1c(C)n(CCCOC(C)C)c2ccc(O)cc12,-30.4
19,O=C1OC(CO)CN1Cc1ccccc1 (stereo not shown),12.3
20,O=C(NCCN1CCN(c2ccccc2)CC1)Nc1cccc(Cl)c1,-55.7
21,COC(=O)C1CN(C(=O)COc2cccc(C)c2C)c2ccccc2O1 (stereo not shown),-6.63
22,O=C(c1cnccn1)N1CCc2c([nH]c3ccccc23)C1c1cccc(Cl)c1 (stereo not shown),-33.6
